Assay outcomes deposited in PubChem by National Center for Advancing Translational Sciences (NCATS).
D2 ag-1 = activates the human D2 dopamine receptor | P14416 | DiscoveRx PathHunter D2 beta-arrestin, luminescence, 90 min; 100% = 57 uM dopamine signal | activation, % (concentration not given with the values) | 0.084% of 360,000 active; in the data active = activation above about 40%; inconclusive = between about 15% and that limit
Target sequence (P14416 whole entry, looked up): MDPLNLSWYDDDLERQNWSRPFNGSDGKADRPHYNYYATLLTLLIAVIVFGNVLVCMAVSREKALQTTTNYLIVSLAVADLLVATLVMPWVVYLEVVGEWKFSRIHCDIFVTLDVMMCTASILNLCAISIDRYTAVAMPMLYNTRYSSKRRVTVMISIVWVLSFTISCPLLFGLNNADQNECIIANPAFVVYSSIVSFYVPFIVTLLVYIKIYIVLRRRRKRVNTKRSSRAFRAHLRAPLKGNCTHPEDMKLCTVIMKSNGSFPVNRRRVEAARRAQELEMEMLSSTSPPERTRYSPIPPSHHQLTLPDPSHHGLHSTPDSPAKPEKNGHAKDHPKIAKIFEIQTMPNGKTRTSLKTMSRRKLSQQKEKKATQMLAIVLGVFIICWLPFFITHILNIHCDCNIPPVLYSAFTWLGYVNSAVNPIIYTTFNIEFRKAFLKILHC
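Agonist mode: compounds alone added to overnight-plated D2 PathHunter cells for 90 min at 37 C, with 57 uM final dopamine (EC100) defining full response. Beta-arrestin recruitment detected by chemiluminescent reagent, read after 1 h at ambient temperature.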
D2 ag-2 = activates the human D2 dopamine receptor. HEK293 T-REx D2 cells, calcium flux agonist mode. activation, % at 2 µM. 0.53% of 340,000 active;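 active = activation over 3 SD above normal in the single-dose calcium agonist read, cut at about 30% in these data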
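Tetracycline-induced HEK293 T-REx cells with force-coupled D2 receptor, plated overnight at 30 C, loaded with no-wash calcium dye. After a 10 s baseline, compound was pin-added and calcium flux read kinetically for 180 s; calcium rises flagged agonists.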
D2 antag = antagonists of human D2 dopamine receptor | P14416 | HEK293 TREx D2 cells, calcium flux, dopamine EC80 | inhibition, % at 10 µM | 2% of 340,000 active; in the data active = inhibition above about 30%; inactive = below that, where a call was filed
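Compounds are added to dye-loaded, induced HEK293 T-REx cells coupled to calcium release via D2; after a 3 min kinetic read an EC80 dopamine stimulus is given and fluorescence is recorded for 3 more min.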
D2 PAM-1 = positive allosteric modulators of human D2 dopamine receptor; HEK293 T-REx D2, calcium flux, EC20 dopamine potentiation; AID 485347; 0.34% of 340,000 active; potentiation, % at 10 µM;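 active = potentiation over 3 SD above the plate norm, cut at about 30% in these data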
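Primary screen. Calcium kinetics in induced HEK293 T-REx D2 cells: compound pre-addition 180 s, EC20 dopamine, 180 s more.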
D2 PAM-2 = potentiates the human D2 dopamine receptor allosterically; 0.23% of 360,000 active; P14416; potentiation, % (concentration not given with the values); DiscoveRx D2 beta-arrestin cells, luminescence, 90 min; 100% = 57 uM dopamine signal; in the data active = potentiation above about 50%; inconclusive = mostly about 30% to 49%
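D2 cells co-treated with compound plus 50 nM dopamine (EC20) for 90 min at 37 deg C to detect potentiation. Beta-arrestin recruitment was read as enzyme-fragment luminescence after 1 h at ambient temperature. Full response was set by 57 uM dopamine.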
Numbers stand for hits; i = inactive; ? = inconclusive; nt = no result shown. Sampled rows, rich in hits. Any-hit rate of the full collection: about 2.4%.

SMILES	D2 ag-1	D2 ag-2	D2 antag	D2 PAM-1	D2 PAM-2
COc1ccccc1NS(=O)(=O)c1cccc(C(=O)NC2CCN(Cc3ccccc3)CC2)c1	i	i	101	i	i
CSc1c(CC(=O)NCCO)n(C)c2ccccc12	i	i	i	i	i
COc1ccccc1/C=C/C(=O)NCC(=O)N/N=C/c1cc(Br)ccc1OC	i	i	64.2	i	i
O=C(COC(=O)CCCC1=NS(=O)(=O)c2ccccc2N1)Nc1ccccc1	i	i	i	38.4	i
CCc1nc2c(OCc3ccc(C#N)cc3)cccn2c1N(C)C(=O)C(C)C	i	nt	nt	nt	i
CCOC(=O)CSc1nc2c(c(=O)[nH]1)C(C)(CC)Cc1ccccc1-2 (centres undefined)	i	i	i	i	i
Cc1ccc(OCC(=O)Nc2ccc(O)c(-c3nc4ccccc4o3)c2)cc1	i	i	i	32	i
Cc1oc(-c2ccccc2F)nc1CSCC(=O)NCc1ccc2c(c1)OCO2	i	i	i	33	i
CCN(CC)c1ccc(NC(=O)CSc2nc(-c3cccs3)cc(C(F)(F)F)n2)cc1	nt	i	nt	nt	nt
Cc1ccc(-c2nn(CC(=O)NCc3ccccn3)c(=O)c3ccccc23)cc1S(=O)(=O)N(C)C	i	i	i	i	i
O=C(O)c1n[nH]c2c1CCCC2	i	i	57	i	i
O=C(Nc1ccc(S(=O)(=O)N2CCCC2)cc1)c1ccccc1	i	i	i	i	i
CCN(CC)C(=O)CSc1nc2nc(C)cc(C)c2c(=O)[nH]1	i	i	i	i	i
CN(C)CC(O)COc1cccc(OCC(O)CN(C)C)c1 (centres undefined)	i	i	55	i	i
Cc1c(C#N)c(NC(=O)CCl)n(Cc2ccc(F)cc2)c1C	i	i	i	i	i
COc1ccc(N2C(N)=NC(N)=NC2(C)C)cc1	i	i	i	31	i
COc1ccc(CN2CCCC(CO)(Cc3ccc(F)cc3F)C2)cc1 (centres undefined)	i	i	43	i	i
Cc1c(OCC(=O)N[C@@H](Cc2ccccc2)C(=O)O)ccc2c3c(c(=O)oc12)CCC3	i	i	i	i	i
O=C(OCC(=O)N1CCN(c2ccccc2)CC1)c1cccc([N+](=O)[O-])c1	i	i	30	i	i
Cc1nn(-c2ccccc2)c(Cl)c1/C=N/N1CCN(c2ccccn2)CC1	i	i	i	i	i
COc1cccc(COC(=O)C2CC(=O)N(Cc3ccccc3)C2)c1OC (centres undefined)	i	nt	nt	nt	i
O=C(NCCN1CCc2ccccc2C1)C1CCN(S(=O)(=O)N2CCCCC2)CC1	i	34	i	i	i
O=C(c1cccc(Br)c1)N1CCN(S(=O)(=O)N2CCOCC2)CC1	i	nt	nt	i	i
CCC(C)NC(=O)CN1C(=O)COc2ccc(S(=O)(=O)N3CCOCC3)cc21 (centres undefined)	i	i	44	i	i
CCOc1ccc(NS(=O)(=O)c2ccc3[nH]c(=O)cc(C(=O)O)c3c2)cc1	i	nt	nt	nt	i
SMILES	D2 ag-1	D2 ag-2	D2 antag	D2 PAM-1	D2 PAM-2
COc1ccccc1CCNC(=O)C(=O)NCC1OCCCN1S(=O)(=O)c1cc(C)ccc1C (centres undefined)	i	i	34	i	i
COCCN1C(=O)N[C@@H](c2cccc(F)c2)C(C(C)=O)=C1C	i	nt	nt	nt	i
COc1ccc(Cn2c(C)nc3c(c2=O)c2nc4ccccc4nc2n3Cc2ccco2)cc1	i	nt	nt	nt	i
CSCCC(NS(=O)(=O)c1ccc2c(c1)OCCO2)C(=O)N(C)Cc1ccccc1F (centres undefined)	i	i	i	i	i
CC(=O)N1CCc2cc(Br)cc(S(=O)(=O)NCc3ccc(Cl)cc3)c21	i	i	68	i	i
CCN(C/C=C/c1ccccc1OC)Cc1ccccc1	i	i	80	i	i
COc1ccccc1CN1C[C@@H]2C[C@@H](c3ccccc3C)N3CCC[C@@]23C1=O	i	i	i	i	i
COc1ccc(NC(=O)Cc2ccccc2)cc1	i	i	i	i	i
CN(CCn1ccnc1)Cc1cn(-c2ccccc2)nc1-c1ccc2c(c1)OCO2	i	i	i	i	i
COc1ccc(NC(=O)CSc2nnc3ccc(-c4ccccn4)nn23)cc1OC	i	i	30	i	i
CCCCN(C/C=C/c1ccccc1OC)Cc1ccccc1	i	i	i	i	i
CCCN1CN(Cc2ccco2)c2nc3ccccc3n2C1	i	i	43	i	i
CS(=O)(=O)N(CC(N)=O)c1cccc(Br)c1	i	i	i	48	?
